Measured values as given in PubChem BioAssay (NCI).
Where “and” joins values, the source holds several entries; their conditions need not be identical. Identical values can stand only once. Compounds without any hit were thinned out: in the full panel of roughly 83,000, 20% have a hit.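 In brief: 96-well plates, 48 h treatment, single concentration, percent growth endpoint.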 Unmarked numbers belong to inactive results. Calls of active or inactive are those of the source. How the source made its calls: active means growth percent below 10; inactive means the rest.

Tested on: MDA-MB-468 breast
Experiment: NCI-60 one-dose screen, 48 h (100 = growth as untreated, 0 = no growth, -100 = all killed)
Conditions: 10 µM unless noted

| Structure (SMILES) | growth |
| --- | --- |
| Nc1ccc(P(=O)(O)O)cc1 | 104% and 92.6% |
| COc1cc(C2(C#N)CCN(C)CC2)cc(OC)c1OC | 108% |
| CC(C)(C)NCC(O)c1ccccc1Cl (stereo not given) | -12.6% (active) |
| COC(=O)[C@@H](C)C[C@H](Cc1ccc2ccccc2c1)NC(=O)c1csc([C@@H](C[C@H](C(C)C)N(C)C(=O)[C@@H](NC(=O)[C@H]2CCCCN2C)C(C)C)OC(C)=O)n1 | 67% |
| CC[n+]1c(-c2ccccc2)c2cc(N)ccc2c2ccc(N)cc21 | -62.8% (active) |
| CCCCCCCCCCCCNC(c1ccccc1)C(O)c1ccccc1 (stereo not given) | 48.5% |
| ClCCN(CCCl)c1ccc(/C=N/Nc2ncnc3nc[nH]c23)cc1 | 49.8% |
| COC(=O)C1OC(Oc2ccc(N(CCCl)CCCl)cc2)C(OC(C)=O)C(OC(C)=O)C1OC(C)=O (stereo not given) | 28.3% |
| CN(C)[C@@H]1C(=O)C(C(N)=O)=C(O)[C@@]2(O)C(=O)C3=C(O)c4c(O)ccc(Cl)c4[C@@](C)(O)[C@H]3C[C@@H]12 | 105% and 101% |
| CCCCCN(CCCCC)CC(O)c1cc(Cl)ccc1OC (stereo not given) | 57.7% |
| [Cl][Hg][c]1ccc(Cl)s1 | -61% (active) |
| Cc1ccc(S(=O)(=O)C(Cl)(Cl)Cl)cc1 | 99.8% |
| COC(=O)[C@@H](C)C[C@H](Cc1ccccc1)NC(=O)c1nc([C@@H](C[C@H](C(C)C)N(C)C(=O)[C@@H](NC(=O)[C@H]2CCCCN2C)C(C)C)OC(C)=O)sc1C(C)C | 20.7% |
| O=C(CC1(O)C(=O)N(Cc2ccccc2)c2ccc(Cl)cc21)c1ccc(C(=O)NCC2CCC3(CC2)OOC2(CCCCC2)OO3)cc1 (stereo not given) | 6.64% (active) |
| O=c1[nH]c2ccccc2n1C1CCN(CCCC(c2ccc(F)cc2)c2ccc(F)cc2)CC1 | 33% |
| COc1ccc2c(ccc3oc([N+](=O)[O-])cc32)c1 | -57.8% (active) |
| COC(=O)[C@@]1(O)C[C@H]2O[C@]1(C)n1c3ccccc3c3c4c(c5c6ccccc6n2c5c31)C(=O)NC4 | -72.4% (active) |
| O=C1CCCCC1CN1CCCCC1 (stereo not given) | 112% |
| C[C@@]12CCCc3coc(c31)C(=O)c1cc3c(cc12)C(=O)C1=C(NCCS1(=O)=O)C3=O | -65.6% (active) |
| Cc1cc(N(CCCl)CCCl)ccc1C=Nc1ccc(-c2csc(Cc3ccccc3)n2)cc1 | 39.3% |

| Structure (SMILES) | growth |
| --- | --- |
| CNC(=O)Oc1cccc(OC)c1 | 106% |
| C=COC(=O)CCN1CC1 | 108% |
| CC(=O)O[C@@H]1[C@@H]2O[C@H]2[C@@](C)(O)C(=O)[C@@H](C)C/C=C/[C@H]2[C@@H]3O[C@]3(C)[C@@H](C)C3[C@H](Cc4ccccc4)NC(=O)[C@@]312 (stereo not given in full) | 56.8% |
| CC1=C2C(=O)[C@H]3[C@@H](CC=C4C[C@@H](O)CC[C@@]43C)[C@@H]2CC[C@]12O[C@@H]1C[C@H](C)CN[C@H]1[C@H]2C | 85.6% |
| COC(C(=O)[C@@H](O)[C@@H](C)O)[C@@H]1Cc2cc3cc(O[C@H]4C[C@@H](O[C@H]5C[C@@H](O)[C@H](O)C(C)O5)[C@H](O)C(C)O4)c(C)c(O)c3c(O)c2C(=O)[C@H]1O[C@H]1C[C@@H](O[C@H]2C[C@@H](O[C@H]3C[C@@H](O)[C@@H](O)C(C)O3)[C@@H](O)C(C)O2)[C@H](O)C(C)O1 (stereo not given in full) | -41.2% (active) |
| CC(C)COC(C[N+](=O)[O-])C(Cl)(Cl)Cl (stereo not given) | 112% |
| COC(=O)[C@@H](C)C[C@H](Cc1ccccc1)NC(=O)c1csc([C@@H](C[C@H](C(C)C)N(C)C(=O)[C@@H](NC(=O)[C@H]2CCCCN2C)C(C(F)(F)F)C(F)(F)F)OC(C)=O)n1 | 51.7% |
| O=P1(NCCCl)OCCCN1CCCl (stereo not given) | 99.1% |
| [Br][Pb]([c]1ccccc1)([c]1ccccc1)[c]1ccccc1 | -88.2% (active) |
| CC[C@H](C)[C@H](NC(=O)[C@H]1CCCCN1C)C(=O)N(C)[C@H](C[C@@H](OC(C)=O)c1nc(C(=O)NC23C4C5C2C2C3C4C52C(=O)OC)cs1)C(C)C (stereo not given in full) | -2.75% (active) |
| CCCC1CCCCC12C(=O)NC(=O)NC2=O (stereo not given) | 113% |
| CC(=O)O[C@H](C[C@H](C(C)C)N(C)C(=O)[C@@H](NC(=O)[C@H]1CCCCN1C)C(C)C)c1nc(C(=O)NC2CCC(C(=O)O)CC2)cs1 (stereo not given in full) | 29.6% |
| CCCN1C(=O)NC(=O)C(CC)(N2C(=O)c3c(F)c(F)c(F)c(F)c3C2=O)C1=O (stereo not given) | -50.8% (active) |
| O=C(O)CNCP(=O)(O)O | 102% |
| CC(C)(C)N1CC1C#N (stereo not given) | 97% |
| O=[N+]([O-])/C=C\c1ccc2c(c1)OCO2 | 82% |
| O=C1NC(=S)NC(=O)C1=Cc1ccccc1 | 117% |
| COc1ccn(C)c(=O)c1C#N | 102% |
| CC1=C(CCCOC(=O)CN)C2=C(C)C3(CC3)[C@@](C)(O)C(=O)C2=C1 | 20.2% |
| Cc1cc(N(CCCl)CCCl)ccc1C=Nc1ccccc1-c1ccccc1 | 2.49% (active) |
